# Measurements published in PubChem BioAssay (NCI).
# Compounds without any hit were thinned out: in the full panel of roughly 83,000, 20% have a hit.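 Interpretation: 100, growth as untreated; towards 0, rising growth inhibition; 0, no net growth; 0 to -100, cell death. Compounds scoring below 10 were considered active.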 A number with no mark means an inactive call. Calls of active or inactive are those of the source.
# Test system: A549/ATCC NSCLC
# Experiment: NCI-60 one-dose screen, 48 h (100 = growth as untreated, 0 = no growth, -100 = all killed)
# Conditions: 10 µM unless noted
row,Compound,growth
1,CCCCN(CCCC)c1ccc(C(=N)c2ccc(N(CCCC)CCCC)cc2)cc1,-86.6% (active)
2,Clc1ccc(-c2nc3ccccc3s2)cc1Cl,97.7%
3,Cc1nc2c3c(ncn2n1)Oc1c(c(=O)[nH]c2ccccc12)C3c1ccc(Cl)cc1 (stereo not drawn),97.4%
4,O=C(NNC(=S)Nc1ccccc1)c1cc2ccc1CCc1ccc(cc1)CC2,59.2%
5,O=C(Nc1ccc2c(c1)OCCO2)C(=O)c1c[nH]c2ccccc12,47.7%
6,COc1ccc2c(c1)C(c1cc(OC)c3c(c1)OCO3)C1=C(COC1=O)N2 (stereo not drawn),14.7%
7,Fc1ccc(Nc2nc(NCCNc3ccnc4cc(Cl)ccc34)nc(N3CCOCC3)n2)cc1,55.7%
8,S=c1[nH]nc(-c2cc3ccc2CCc2ccc(cc2)CC3)n1-c1ccccc1,93.1%
9,CC(C)(C)NCCC(O)c1cc2c(Cl)cc(Cl)cc2c2cc(C(F)(F)F)ccc12 (stereo not drawn),-88.2% (active)
10,COc1ccc2cc(-c3ccc(-c4ccc(C(=N)N)cc4)s3)ccc2c1,104%
11,CCN(CC)CCC(CNc1c2ccc(Cl)cc2nc2ccc(OC)cc12)c1ccccc1 (stereo not drawn),-62.4% (active)
12,Cc1ccc(S(=O)(=O)C2=C3C(=C(c4ccccc4)c4ccccc43)CN(S(=O)(=O)c3ccc(C)cc3)C2)cc1,70.9%
13,Cc1ccc(S(=O)(=O)NCCNc2nccc(-c3c(-c4cccc(N)c4)nc4sccn34)n2)cc1,87.4%
14,CC(C)NCCCNC1=C(Cl)C(=O)c2ccccc2C1=O,81.7%
15,COc1cccc(CC(C)=C(c2ccc(OCCN(C)C)cc2)c2ccc(OCCN(C)C)cc2)c1,-21.7% (active)
16,S=c1[nH]nc(-c2cc3ccc2CCc2ccc(cc2)CC3)n1C1CC1,108%
17,COc1ccc(Nc2[nH]n3c(=O)cc(-c4ccccc4)nc3c2C(=O)Nc2ccc(C)cc2)c(OC)c1,88.7%
18,O=c1[nH]c2ccc(Br)cc2c2c1C(c1ccc(Cl)cc1)c1c(ncn3nc(-c4ccco4)nc13)O2 (stereo not drawn),74.8%
19,COc1cc(-c2nn(-c3cccc(NC(=O)Nc4cc(C(F)(F)F)cc(C(F)(F)F)c4)c3)cc2-c2ccncc2)ccc1Cl,-23.8% (active)
20,COc1cc(/C=C/C(=O)N2CCN(C(=O)/C=C/c3cc(OC)c(OC)c(OC)c3)CC2)cc(OC)c1OC,105%

row,Compound,growth
1,CCN(CC)CCOC(=O)C(c1ccccc1)(c1ccccc1)C(C)C,80%
2,C=C[C@@H]1C[C@H](O)Cc2c(C)cc(C)cc2N1,98.3%
3,N=C(N)c1ccc(-c2cc(Cl)cc(Cl)c2)cn1,93.9%
4,CCCCCCCCCCCCNC(=O)[C@H]1CSC(c2ccsc2)N1 (stereo partly drawn),63.7%
5,O=C(NCc1cn(Cc2cccc(Oc3ccccc3)c2)nn1)c1cccnc1Nc1ccc(F)cc1,59.5%
6,CCN1CCN(CC(=O)N2c3cccc4cccc(c34)N(C(=O)CN3CCN(CC)CC3)C2c2cn(-c3ccccc3)nc2-c2cccc([N+](=O)[O-])c2)CC1,12.9%
7,O=S(=O)(NCCCNc1nccc(-n2ccc3cccnc32)n1)c1ccc(Br)cc1,107%
8,COC(=O)C(Sc1ccc(Cl)cc1)C1SC(=S)N(Cc2ccccc2)C1=O (stereo not drawn),98.2%
9,Cc1ccc2[nH]c(=O)c3c(c2c1)Oc1ncn2nc(-c4ccco4)nc2c1C3c1ccc(Cl)cc1 (stereo not drawn),96.7%
10,c1ccc(-c2cn(-c3ccccc3)c(-c3ccccc3)n2)cc1,48%
11,CCN(CC)CCCC(C)Nc1c2ccc(Cl)cc2nc2cc(OC)c(OC)cc12 (stereo not drawn),4.12% (active)
12,CN(C)c1cccc2c(S(=O)(=O)/N=C(\N)Nc3nc4ccccc4s3)cccc12,52.3%
13,O=C(Nc1ccc(Cl)c(Cl)c1)NS(=O)(=O)c1cnccc1Oc1ccc(F)cc1,28%
14,Cc1ccc2nc(Cl)cc(=O)n2c1,113%
15,Cn1ccc(=O)c(S(N)(=O)=O)c1,99.7%
16,COc1ccc(-c2c(N)n[nH]c2-c2cc3c(c(OC)c2OC)OCO3)cc1,97.1%
17,CC(=O)Oc1csc(N(C(C)=O)c2cccc(C(F)(F)F)c2)n1,92.3%
18,C=C1CCC2C3(C)COC(C)(C)OC3CCC2(C)C1C/C=C1/C(=O)OCC1Oc1ccccc1OC (stereo not drawn),97.7%
19,COc1ccc(/C=C\c2cc(OC)c(OC)c(OC)c2)cc1OC(=O)c1cccc(Cn2cc(CCOC(=O)c3cccc(Cn4nnc5c4C(=O)c4ccccc4C5=O)c3)nn2)c1,17.3%

# Test system: 786-0 renal
# Experiment: as above
# Conditions: 10 µM unless noted
row,Compound,growth
1,CCCCN(CCCC)c1ccc(C(=N)c2ccc(N(CCCC)CCCC)cc2)cc1,-91.2% (active)
2,Clc1ccc(-c2nc3ccccc3s2)cc1Cl,103%
3,O=C(Nc1ccc2c(c1)OCCO2)C(=O)c1c[nH]c2ccccc12,59.7%
4,COc1ccc2c(c1)C(c1cc(OC)c3c(c1)OCO3)C1=C(COC1=O)N2 (stereo not drawn),29.5%
5,Fc1ccc(Nc2nc(NCCNc3ccnc4cc(Cl)ccc34)nc(N3CCOCC3)n2)cc1,53.6%
6,CC(C)(C)NCCC(O)c1cc2c(Cl)cc(Cl)cc2c2cc(C(F)(F)F)ccc12 (stereo not drawn),-65.5% (active)
7,COc1ccc2cc(-c3ccc(-c4ccc(C(=N)N)cc4)s3)ccc2c1,99.5%
8,CCN(CC)CCC(CNc1c2ccc(Cl)cc2nc2ccc(OC)cc12)c1ccccc1 (stereo not drawn),-85% (active)
9,Cc1ccc(S(=O)(=O)C2=C3C(=C(c4ccccc4)c4ccccc43)CN(S(=O)(=O)c3ccc(C)cc3)C2)cc1,5.02% (active)
10,Cc1ccc(S(=O)(=O)NCCNc2nccc(-c3c(-c4cccc(N)c4)nc4sccn34)n2)cc1,96.3%
11,CC(C)NCCCNC1=C(Cl)C(=O)c2ccccc2C1=O,113%
12,COc1cccc(CC(C)=C(c2ccc(OCCN(C)C)cc2)c2ccc(OCCN(C)C)cc2)c1,-91% (active)
13,COc1ccc(Nc2[nH]n3c(=O)cc(-c4ccccc4)nc3c2C(=O)Nc2ccc(C)cc2)c(OC)c1,92.7%
14,COc1cc(-c2nn(-c3cccc(NC(=O)Nc4cc(C(F)(F)F)cc(C(F)(F)F)c4)c3)cc2-c2ccncc2)ccc1Cl,-71.1% (active)
15,COc1cc(/C=C/C(=O)N2CCN(C(=O)/C=C/c3cc(OC)c(OC)c(OC)c3)CC2)cc(OC)c1OC,96.8%
16,C=C[C@@H]1C[C@H](O)Cc2c(C)cc(C)cc2N1,98.8%
17,N=C(N)c1ccc(-c2cc(Cl)cc(Cl)c2)cn1,95.3%
18,CCCCCCCCCCCCNC(=O)[C@H]1CSC(c2ccsc2)N1 (stereo partly drawn),-94.8% (active)
19,O=C(NCc1cn(Cc2cccc(Oc3ccccc3)c2)nn1)c1cccnc1Nc1ccc(F)cc1,69.8%
20,O=S(=O)(NCCCNc1nccc(-n2ccc3cccnc32)n1)c1ccc(Br)cc1,104%
21,COC(=O)C(Sc1ccc(Cl)cc1)C1SC(=S)N(Cc2ccccc2)C1=O (stereo not drawn),103%
22,c1ccc(-c2cn(-c3ccccc3)c(-c3ccccc3)n2)cc1,71.5%
23,CCN(CC)CCCC(C)Nc1c2ccc(Cl)cc2nc2cc(OC)c(OC)cc12 (stereo not drawn),38.6%
24,CN(C)c1cccc2c(S(=O)(=O)/N=C(\N)Nc3nc4ccccc4s3)cccc12,77.6%
25,O=C(Nc1ccc(Cl)c(Cl)c1)NS(=O)(=O)c1cnccc1Oc1ccc(F)cc1,83.9%
26,Cc1ccc2nc(Cl)cc(=O)n2c1,100%
27,Cn1ccc(=O)c(S(N)(=O)=O)c1,103%
28,COc1ccc(-c2c(N)n[nH]c2-c2cc3c(c(OC)c2OC)OCO3)cc1,105%
29,C=C1CCC2C3(C)COC(C)(C)OC3CCC2(C)C1C/C=C1/C(=O)OCC1Oc1ccccc1OC (stereo not drawn),99.9%
